Screens (PubChem)
Most compounds without a hit are left out; they make up all but 21% or so of the library.
CYP2C19 act: cytochrome P450 2C19 (human) activation; P33261; recombinant CYP2C19, luciferin-H EGE luminescence; active compounds read high; 0 = fully inhibited enzyme, 1 = untreated enzyme; activation factor at 5 µM; 96,000 tested, under 10 active;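 active means activation factor of at least 2 at 5 µM in the primary screen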;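 further: 0 = wells with 2.5 mM tranylcypromine and 1 = vehicle-only wells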
Target sequence (P33261 whole entry, looked up): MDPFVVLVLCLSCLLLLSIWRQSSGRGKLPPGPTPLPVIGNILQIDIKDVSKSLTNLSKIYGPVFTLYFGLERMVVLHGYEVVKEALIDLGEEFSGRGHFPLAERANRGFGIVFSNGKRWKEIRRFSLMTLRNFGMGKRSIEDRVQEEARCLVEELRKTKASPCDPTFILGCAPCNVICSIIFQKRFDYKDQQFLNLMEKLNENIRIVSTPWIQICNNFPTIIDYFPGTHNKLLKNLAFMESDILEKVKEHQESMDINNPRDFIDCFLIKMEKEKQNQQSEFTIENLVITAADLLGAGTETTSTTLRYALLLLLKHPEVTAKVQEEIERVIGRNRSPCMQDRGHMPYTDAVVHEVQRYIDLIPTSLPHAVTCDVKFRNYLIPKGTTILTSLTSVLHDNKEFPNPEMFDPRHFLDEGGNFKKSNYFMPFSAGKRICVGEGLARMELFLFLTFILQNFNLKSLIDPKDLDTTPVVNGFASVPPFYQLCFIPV
MRP reversal: compounds reversing MRP-mediated drug resistance; differential viability (reversal), % at 10 µM; H69AR cells + 2 uM doxorubicin, CellTiter-Glo, 72 h; AID 602; 85,000 tested, 0.04% active;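 active means viability drop by adding the cancer drug above about 55%, with treated viability meeting a 40% cutoff, limit read from the data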;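 further: viability without doxorubicin minus viability with 2 µM doxorubicin for each compound; larger differential means the compound sensitizes cells more to doxorubicin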
CYP2C9 inhib: blocks human cytochrome P450 2C9. CYP2C9 Supersomes, luciferin-H conversion, luminescence. inhibition, % at 5 µM. 96,000 tested, 20% active;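 active means blocking of liver enzyme CYP2C9 beyond about 50% at 5 µM, limit read from the data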
MRP1 act: MRP-1 activation | H69AR cells + doxorubicin, viability rescue, CellTiter-Glo | viability increase, % at 10 µM | 140,000 tested, 0.61% active;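 active means viability gain under doxorubicin at or above a set limit, the compound median plus 3 SD, cut at about 4.7% in these data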;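 further: MRP-1 overexpressing cells given doxorubicin 25 µM after compound pretreatment; 18-22 h compound pretreatment then 72 h with doxorubicin before readout; 0% = doxorubicin-only wells and 100% = vehicle-treated cells without doxorubicin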
CYP2C19 inh: inhibitors of human CYP2C19; inhibition, % at 5 µM; 96,000 tested, 21% active; AID 778; CYP2C19 Supersomes, luciferin-H EGE luminescence, 30 min; P33261;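 active means CYP2C19 inhibition above a set limit at 5 µM in the primary screen, cut at about 50% in these data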;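 further: plate controls were negative control wells for no effect and 2.5 mM tranylcypromine positive control for full effect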
CYP2C9 activ: CYP2C9 (human) activation | activation factor at 5 µM | P11712 | AID 1024 | 96,000 tested, 1.4% active | recombinant CYP2C9, luciferin-H conversion, luminescence; active compounds read high; factor 1 = untreated enzyme, 0 = blocked;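 active means activation factor of 2 or more for CYP2C9 at a 5 µM dose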;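 further: 0 = sulfaphenazole-blocked wells and 1 = vehicle-only wells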
* hit, by the source's call; . = not tested or not shown.

SMILES | CYP2C19 act | MRP reversal | CYP2C9 inhib | MRP1 act | CYP2C19 inh | CYP2C9 activ
CSc1ccccc1NC(=O)CN(C)CC(=O)Nc1ccc(Cl)cc1F | . | . | . | -1 | . | .
Cc1ccc(S(=O)(=O)NCCC(=O)N2CCN(Cc3ccccc3)CC2)cc1 | 0.5 | 4 | 5 | 0 | 52* | 0.9
COc1cc(C=O)ccc1OS(=O)(=O)c1ccc(NC(C)=O)cc1 | . | . | . | -2 | . | .
Cc1ccccc1-c1nnc(SCC(=O)Nc2ccc3c(c2)OCCO3)n1N | 0.6 | 12 | 73* | -1 | 40 | 0.3
CCOc1ccc(S(=O)(=O)Nc2cccnc2)cc1 | 0.1 | -7 | 66* | -1 | 94* | 0.3
Clc1ccc2[nH]c3c(N4CCC5(CC4)OCCO5)ncnc3c2c1 | 0.2 | . | 73* | -5 | 76* | 0.3
Cn1cc(SCC(=O)N2CCOCC2)c2ccccc21 | 0.1 | 4 | -25 | -2 | 90* | 1.3
Cc1ccc(N2C(=O)N(Cc3ccccc3C)c3ccccc3S2(=O)=O)cc1 | . | . | . | 2 | . | .
C/C(Cl)=C\Cn1c(Nc2ccc(C)cc2)nc2c1c(=O)n(C)c(=O)n2C | 1 | -3 | 7 | -1 | 4 | 0.9
Cc1ccc(S(=O)(=O)N(CCC(=O)O)c2ccccc2)cc1 | . | . | . | -1 | . | .
Cc1ccc2nc(NC(=O)CSc3nc4ccccc4o3)sc2c1 | 0.5 | 7 | 55* | -2 | 45 | 0.4
COc1ccc(OC)c(S(=O)(=O)N2CCC(C(=O)Nc3cc(C)ccc3C)CC2)c1 | 0.6 | -19 | -65 | -4 | 39 | 1.6
CC(C)(C)Nc1nc(Oc2ccc(=O)n(-c3ccccc3)n2)nc(N2CCOCC2)n1 | 0.5 | -41 | 68* | -2 | 54* | 0.3
OCC1CCCN1C(=S)Nc1ccccc1 (centres undefined) | 0.7 | . | -9 | -1 | 27 | 1.1
O=C(O)c1ccc(NC(CSCc2ccc(F)cc2)C(=O)O)c([N+](=O)[O-])c1 (centres undefined) | 1.1 | 1 | 90* | 0 | -14 | 0.1
CC(C)(C)c1ccc(S(=O)(=O)N2C=CC(C(F)(F)F)=NCC2)cc1 | 0.1 | 15 | 12 | -1 | 86* | 0.9
Cc1cnn(-c2ccc3nnc(-c4ccc(Br)cc4)n3n2)c1 | 1 | -3 | 14 | -1 | 0 | 0.9
O=C1C2C3C=CC(C4CC34)C2C(=O)N1Cc1ccco1 (centres undefined) | . | . | . | 0 | . | .
Cn1cccc1C(=S)N=P(C1CCCCC1)(N1CCOCC1)N1CCOCC1 | 0.9 | 3 | -11 | -3 | 12 | 1.1
O=C(CSc1nnc(COc2cccc3ccccc23)o1)N1c2ccccc2CCc2ccccc21 | 0.8 | 10 | 54* | -2 | 22 | 0.5
COc1ccccc1C(=O)NCC(c1cccnc1)N(C)C (centres undefined) | 0.7 | 9 | 50* | 0 | 35 | 0.5
O=C(CCCc1cccs1)N1CCN(S(=O)(=O)c2ccccc2Br)CC1 | 0.5 | -11 | 69* | 2 | 48 | 0.3
COc1ccc(NC(=O)COC(=O)c2c3c(nc4ccccc24)CCCC3)cc1 | 0.9 | -8 | 29 | 3 | 15 | 0.7
CCOC(=O)N1CCN(S(=O)(=O)c2cc(OCC(=O)NC3CCCCC3)c(C)cc2Cl)CC1 | 0.5 | -18 | 62* | -2 | 54* | 0.4
COc1cc(C)ccc1OCCOCCOc1c(C)cc(C)cc1Br | . | . | . | -1 | . | .
SMILES | CYP2C19 act | MRP reversal | CYP2C9 inhib | MRP1 act | CYP2C19 inh | CYP2C9 activ
Cc1cccc(-n2ncc3c(N4CCC(C)CC4)ncnc32)c1 | 0.3 | -14 | 96* | 2 | 71* | 0
O=C(NCc1ccccn1)c1ccc(N2CCCC2=O)cc1 | 1.2 | -8 | -12 | -2 | -19 | 1.1
N#C/C(=C1/CCCCCN1)c1nc2ccccc2s1 | 1 | -8 | 3 | -1 | -5 | 1
O=C(c1ccc2c(c1)OCO2)N(CC1CCCO1)C1(C(=O)NC2CCCC2)CCCCC1 (centres undefined) | 0.5 | 15 | 55* | -5 | 51* | 0.5
Cc1cc(=O)oc2cc(OCC(=O)NCc3ccncc3)ccc12 | 0.3 | 2 | 91* | -3 | 65* | 0.1
CC(CS(=O)(=O)c1ccc2ccccc2c1)N1CCN(C2CCCCC2)CC1 (centres undefined) | . | 3 | . | . | . | .
Cc1ccc(N2CCN(S(=O)(=O)c3ccc(F)c(C)c3)CC2)c(C)c1 | 0.2 | -11 | 91* | 2 | 84* | 0.1
CC1CC(C)CN(CCCNC(=O)c2cn(C)c3ccc(S(=O)(=O)N4CCCC4)cc3c2=O)C1 (centres undefined) | . | 0 | . | . | . | .
COc1ccc(N2CCN(C(=S)Nc3cccc(C)c3C)CC2)cc1 | 1 | . | -9 | 0 | -5 | 1.1
O=C(Cn1nc(C(F)F)cc1C1CC1)NCCC1=CCCCC1 | 0.3 | 31 | 0 | -1 | 68* | 1
COC(=O)c1ccccc1NC(=S)NC(=O)C1CC1 | 0.5 | . | 26 | 0 | 52* | 0.7
Cc1ccc2cc(C(c3nnnn3C(C)(C)C)N3CCCC3)c(=O)[nH]c2c1C (centres undefined) | 0.8 | -2 | 30 | . | 18 | 0.7
COc1ccc(OC)c(NC(=O)CSc2nnc(CNC(=O)c3ccco3)o2)c1 | 0.9 | -9 | 26 | 0 | 9 | 0.7
O=C(COC(=O)c1cc(-c2ccccc2Cl)nc2ccccc12)Nc1ncc(C(F)(F)F)cc1Cl | . | . | . | 1 | . | .
Cc1ccc(CSc2nnc(CS(=O)Cc3ccc(Cl)cc3Cl)n2C)cc1 (centres undefined) | 1.1 | . | 54* | 2 | -10 | 0.5
O=c1ccnc(SCc2ccccc2Cl)[nH]1 | 1 | 8 | 60* | -2 | -2 | 0.4
CCc1cc(/C(Cc2ccccn2)=N\O)c(O)cc1O | 0.5 | -4 | 62* | -2 | 46 | 0.4
O=C(c1ccc(-c2ccccc2)cc1)N1CCN(C(=O)c2ccco2)CC1 | 0.8 | -3 | 17 | 0 | 16 | 0.8
CCOc1ccc2nc(NC(=O)CSC3=NCCS3)sc2c1 | 0.8 | -2 | 25 | -3 | 20 | 0.7
COc1ccc(/C(O)=C2/C(=O)C(=O)N(CCCN(C)C)C2c2ccc(C)o2)cc1Cl (centres undefined) | 1 | -7 | 33 | -1 | 2 | 0.7
COc1ccccc1-c1cc(C(=O)N2CCN(c3ccccc3OC)CC2)no1 | 0.5 | -36 | -172 | -5 | 54* | 2.7*
O=S(=O)(c1cnc(Cl)c(Cl)c1)N1CCCc2ccccc21 | . | . | . | -4 | . | .
CCCn1c(C)cc(C(=O)COC(=O)CN=C2NS(=O)(=O)c3ccccc32)c1C | . | . | . | -1 | . | .
COc1cccc(-c2nnc3sc(-c4ccccc4)nn23)c1 | 0.9 | -10 | 0 | -3 | 12 | 1
CCOC(=O)CN(C(=O)CSc1nnc(CNc2ccc(F)cc2)n1CC)c1ccc(F)cc1 | 0.8 | 15 | -15 | -1 | 15 | 1.1
CCCOc1ccc(C(=O)N2CCN(c3ccc(NC(=O)CC)cc3Cl)CC2)cc1 | 0 | 17 | 86* | -4 | 96* | 0.1
COc1cccc(NC(=O)Cn2cc(C#N)c3ccccc32)c1 | . | -21 | . | -3 | . | .
